Shown are actives, neighbours in structure and some others; about 16% of the full set was active somewhere.
uPA surface inh: qHTS for Inhibitors of Cell Surface uPA Generation. hit rate 0.31% among 330,000. AID 540303, 2011. cell surface uPA generation assay, qHTS. Potency, µM (series often up to 38.3 µM), for the others: at the top dose activity change, negative = inhibition, actives largely listed as inhibitors; active = well fitted inhibition curve with a large enough effect; inconclusive = small, poorly fitted or top-dose-only effect; inactive = no such curve, though single readings can be large or run the other way; tested in mouse RAW 264.7 cells; note: potency is the fitted concentration of half-maximal effect; % is set by controls: 0 for no effect and ±100 for the full control effect; nearly all actives have a fitted effect of over 55% in size
DT40 TDP1 no CPT: qHTS for Inhibitors of human tyrosyl-DNA phosphodiesterase 1 (TDP1): qHTS in cells in absence of CPT. DT40 Tdp1-/- hTDP1 cells, no CPT, ATP luminescence, 48 h. Potency, µM (titrated, usually from 46.2 µM), for the others: at the highest dose activity change, negative = growth inhibition, most hits filed as inhibitors. hit rate 15% among 420,000. AID 686978, 2013; note: potency is the fitted concentration of half-maximal effect; % is set by controls: 0 for no effect and ±100 for the full control effect; nearly all actives have a fitted effect of over 55% in size
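Chicken DT40 Tdp1-/- cells stably complemented with human TDP1 were seeded at 400 cells/well with DMSO in place of 20 nM camptothecin. After compound pinning, cells grew at least 48 hr at 37 °C; viability read by CellTiter-Glo luminescence.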
miR-21 reporter: qHTS Assay for Modulators of miRNAs and/orActivators of miR-21; Potency, µM (series often up to 38.3 µM), for inactives: at the highest dose activity change, positive = activation, actives largely listed as activators; HeLa miR-21 FLuc reporter, luciferase, 48 h; 340,000 tested, under 10 active; AID 2288, 2010;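 note: % of control where 0% means no effect; miR-21 action dims this reporter so a rising signal means less miR-21 action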
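Compounds were titrated across several concentrations (up to approximately 40 uM) and incubated 48 hours with HeLa miR-21-FLuc reporter cells (miR-21 target sequence downstream of FLuc, endogenous miR-21). Readout was firefly luciferase luminescence after lytic detection reagent.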
DT40 TDP1 CPT: qHTS for Inhibitors of human tyrosyl-DNA phosphodiesterase 1 (TDP1): qHTS in cells in presence of CPT; chicken DT40 Tdp1-/-;hTDP1 cells + 20 nM CPT, ATP luminescence, 48 h; Potency, µM (highest dose often 46.2 µM), for inactives: at the top dose activity change, negative = growth inhibition, actives largely listed as inhibitors; hit rate 12% among 420,000; AID 686979, 2013; note: potency is the fitted concentration of half-maximal effect; % is set by controls: 0 for no effect and ±100 for the full control effect; nearly all actives have a fitted effect of over 55% in size
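Cell growth measured by CellTiter-Glo luminescence after a minimum 48 h, 37 C compound exposure with 20 nM CPT in Tdp1-knockout DT40 cells stably expressing hTDP1, seeded 400/well; qHTS titration format.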
TDP1 inh: qHTS Assay for Inhibitors of Tyrosyl-DNA Phosphodiesterase (TDP1) | hit rate 0.28% among 350,000 | AID 485290, 2010 | Potency, µM (titrated, usually from 130 µM), for inactives: at the top dose activity change, negative = inhibition, hits mostly inhibitors | Tyrosyl-DNA phosphodiesterase 1 (Homo sapiens), Q9NUW8 | recombinant TDP1, AlphaScreen DNA substrate cleavage; note: potency is the fitted concentration of half-maximal effect; % is set by controls: 0 for no effect and ±100 for the full control effect; nearly all actives have a fitted effect of over 40% in size
Target sequence (Q9NUW8 whole entry, looked up): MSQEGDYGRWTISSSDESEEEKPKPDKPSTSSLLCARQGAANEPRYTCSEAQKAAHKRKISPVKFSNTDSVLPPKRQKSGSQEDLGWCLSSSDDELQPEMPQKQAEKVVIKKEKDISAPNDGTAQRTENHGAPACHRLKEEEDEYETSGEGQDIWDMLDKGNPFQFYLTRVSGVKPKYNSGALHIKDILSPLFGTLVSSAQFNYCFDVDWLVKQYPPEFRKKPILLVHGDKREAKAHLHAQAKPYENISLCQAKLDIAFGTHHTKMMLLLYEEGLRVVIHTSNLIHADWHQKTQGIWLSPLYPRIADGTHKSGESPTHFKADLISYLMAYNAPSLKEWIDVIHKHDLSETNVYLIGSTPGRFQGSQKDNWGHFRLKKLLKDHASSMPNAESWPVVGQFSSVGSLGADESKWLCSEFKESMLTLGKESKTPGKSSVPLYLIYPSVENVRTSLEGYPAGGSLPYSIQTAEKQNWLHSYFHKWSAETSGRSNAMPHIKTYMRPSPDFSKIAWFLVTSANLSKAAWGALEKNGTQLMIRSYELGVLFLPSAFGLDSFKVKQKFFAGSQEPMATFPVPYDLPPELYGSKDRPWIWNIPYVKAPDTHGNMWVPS
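Recombinant human Tdp1 (E. coli-expressed, 1 nM final) preincubated with compounds 15 min at room temperature, then 5'-biotin/3'-phosphotyrosine-FITC DNA substrate (15 nM final) added for 5 min. AlphaScreen beads (10 ug/ml final) added 10 min; cleavage lowers signal.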
An asterisk follows results filed as active; u = inconclusive; x = no result shown; [ ] = remark or other dose. Unless noted, calls come from the whole dose curve; as a rule, active = well fitted curve in the direction sought with a large enough effect; inconclusive = small, poorly fitted or top-dose-only effect, or another doubt; inactive = no such curve, though single readings can be large; an effect the other way counts as inactive or inconclusive.

SMILES | uPA surface inh | DT40 TDP1 no CPT | miR-21 reporter | DT40 TDP1 CPT | TDP1 inh
CCN1CCN(Cc2ccc(NC(=O)c3cc(NC(=O)C(=O)c4c[nH]c5ccccc45)cc(OC)c3)cc2C(F)(F)F)CC1 | u | 21µM* | u | 23µM* | 5%
Cc1cccc(N2CCN(C(=O)c3cc(S(=O)(=O)N4CCOCC4)cn3C)CC2)c1C | 0% | u | 0% | u | x
CCC(C)(C)n1nnnc1CN(Cc1cccs1)Cc1cc2cc(OC)ccc2[nH]c1=O | -5% | u | 19% | u | 5%
CC(C)COC(=O)Nc1ccccc1C(=O)N1CCOCC1 | 3% | -3% | -2% | 11% | 5%
CC(C)N1CCc2c(sc(NC(=O)c3ccc4ccccc4c3)c2C(N)=O)C1 | u | u | -5% | 15µM* | 2%
CCC(CO)Oc1cc(NCc2ccc(C(F)(F)F)cc2)c2ncn(C(C)C)c2c1 (configuration not stated) | u | u | x | u | 7%
Cn1cccc1C(=O)NC(=O)COC(=O)c1ccc(S(C)(=O)=O)c([N+](=O)[O-])c1 | -21% | 4.5µM* | x | 4µM* | 3%
Cc1ccccc1Cn1c2ccccc2c2cnn(CC(=O)NC3CCCCCC3)c(=O)c21 | x | 10µM* | 3% | 12µM* | 0%
Cc1ccc(C)c(NC(=O)C2CCCN(c3ncnc4onc(C)c34)C2)c1 (configuration not stated) | x | 10µM* | 1% | 12µM* | 2%
Clc1cccc(Cc2c(C3CCCCC3)nc3c4ccccc4ccn23)c1 | x | 16µM* | x | u | x
Cc1ccc(-c2noc(CNC(=O)COc3ccccc3C)n2)cc1 | 2% | 5% | -5% | -14% | 1%
O=c1oc2ccccc2c(NC(c2ccccc2)c2ccccc2)c1[N+](=O)[O-] | -9% | u | -8% | u | 3%
Cc1cnc(C(=O)NCc2c(C)ncc3c2CCN(C(=O)/C=C/c2cccs2)C3)cn1 | x | -18% | x | 0.0046µM* | x
N/C(=N\N=Cc1ccc2c(c1)OCO2)NN=Cc1ccc2c(c1)OCO2 | 8% | 2.3µM* | x | 3.3µM* | x
CCN1CCN(Cc2ccc(NC(=O)c3ccc(C)c(NC(=O)c4ccc5n[nH]nc5c4)c3)cc2C(F)(F)F)CC1 | 0% | -1% | 4% | -1% | 5%
CCn1cc(C(=O)NCc2ccc3c(c2)OCO3)c(=O)c2cc(S(=O)(=O)N(C)C)ccc21 | -6% | 18µM* | -3% | u | 8%
CCCC(O)(c1ccc(Cl)cc1)C(CN1CCOCC1)c1ccccc1 (configuration not stated) | 16% | u | 16% | u | -4%
Cn1cc(S(=O)(=O)N2CCOCC2)cc1C(=O)NCc1ccc(Cl)cc1 | 9% | -3% | 0% | 0% | x
Cc1cc(C)nc(NCc2ccc(Cl)cc2)n1 | 1% | -19% | -2% | -1% | x
CNC(=O)Cn1cc(S(=O)(=O)Cc2ccccc2F)c2ccccc21 | x | u | -3% | -5% | 6%
CCCn1c(C(C)NC(C)=O)nc2ccccc21 (configuration not stated) | 11% | -28% | 0% | u | 0%
N=C(N)SCc1nc2ccccc2c(=O)n1-c1ccccc1Cl | -4% | 21µM* | -54% | 26µM* | -2%
Cc1cccc(NC(=S)NCCc2ccccc2)n1 | 0% | 16µM* | 3% | u | 0%
O=C1c2ccc([N+](=O)[O-])cc2NC(c2ccco2)N1/N=C/c1ccco1 (configuration not stated) | -4% | 18µM* | 0% | -26% | 8%
CC1CCN(Cc2nnnn2CCCC(=O)NCC(C)(C)N2CCOCC2)CC1 | -12% | 14% | -1% | -11% | 3%
SMILES | uPA surface inh | DT40 TDP1 no CPT | miR-21 reporter | DT40 TDP1 CPT | TDP1 inh
O=C(NCC(=O)N1CCN(c2ncccn2)CC1)c1ccccc1F | 3% | 3% | x | 15% | -2%
Nc1nonc1C(=O)NCCNCc1cc(Br)ccc1OCc1ccccc1F | -7% | 21µM* | 30% | 21µM* | 5%
CCOC(=O)CN1C(=O)S/C(=C/c2cccc([N+](=O)[O-])c2O)C1=O | -12% | u | -4% | -15% | 5%
Cc1[nH]n(-c2ccccc2)c(=O)c1/C=N/NC(=O)c1cccc(F)c1 | u | 4.1µM* | 4% | 5.2µM* | x
CCc1cc(=O)oc2cc3occ(C)c3cc12 | 3% | u | -2% | 7% | 0%
O=C(NC1CC1)C1=C[C@@H](c2c[nH]c3ccccc23)C[C@@H](OCc2ccc(CO)cc2)O1 | -22% | -5% | 10% | u | 6%
COc1cc(OC)nc(C(NC(=O)C2CCN(Cc3ccc(Oc4ccccc4)cc3)CC2)c2ccc(F)cc2)n1 (configuration not stated) | x | u | x | 26µM* | x
CC(=O)C1=CCC(c2ccccc2)N(Cc2ccccc2)C1 (configuration not stated) | x | 15µM* | x | u | x
Cc1nc2ccccc2nc1-c1csc(-c2ccccc2)n1 | x | 11µM* | x | 13µM* | x
CCCc1c(-c2ccc(F)cc2)ncn1CCc1ccccc1OC | x | 16µM* | x | u | x
COc1ccc(Cl)cc1-c1cc(C(=O)NCC2CCCCC2)[nH]n1 | x | 12µM* | x | 8.2µM* | x
CSc1nc(C(=O)N2CCc3c(cnc(C)c3CNC(=O)c3ccc4c(c3)OCO4)C2)cs1 | x | 0.16µM* | x | 0.13µM* | x
COc1ccccc1/C=C/C(=O)OCCN1C(=O)c2ccccc2C1=O | 6% | -8% | -5% | 6% | x
CCCOC(=O)c1ccc(-c2ccc(C=O)o2)cc1 | -4% | u | -44% | -24% | -2%
CCCCN(C)C(=O)C1CCN(Cc2ccc(OCc3ccccc3)cc2)CC1 | -14% | 16µM* | -2% | u | -8%
COc1ccccc1C(=O)NC(=O)COC(=O)c1cnc(C)cn1 | 0% | 0% | x | 1% | 8%[0.505 µM]
COc1ccc(CN(CCCN2CCOCC2)C(=O)Nc2cccc(Cl)c2)cc1OC | 1% | u | -3% | -21% | 1%
CCC(CC)C(=O)N1CCN(Cc2nc3ccccc3c(=O)[nH]2)CC1 | 5% | 1% | 1% | -14% | 3%
O=C(C[n+]1cccc(/C=N/O)c1)N1CCCc2ccccc21 | -3% | 6% | -1% | -5% | 0%
CCC(=O)Nc1nc2ccccc2n1CCN(CC)CC | x | -4% | -6% | 29µM* | 1%

Assay outcomes: PubChem BioAssay, National Center for Advancing Translational Sciences (NCATS)
